Results filed as inconclusive are left out. Unmarked numbers belong to inactive results. Active and inactive are the calls of the source. Calls follow the shape of the dose curve; as a rule, active = well fitted inhibition curve with a large enough effect; inconclusive = small, poorly fitted or top-dose-only effect; inactive = no such curve, though single readings can be large or run the other way.
% is scaled to controls: 0 for no effect and ±100 for the full control effect; potency is read from the fitted curve at half-maximal effect.

The nature of one assay: qHTS assay to identify inhibitors of the type 1 interferon - major histocompatibility complex class I in skeletal muscle: Counter screen cell viability and HiBit confirmation (AID 1347412). Also: nearly all actives have a fitted effect of over 60% in size. As to conditions: iHSKM muscle cells + IFN-b, HiBiT or CellTiter-Glo, 24 h; HiBiT. The source says:
Assay Submitter (PI): Travis B. Kinder Ph.D. & James Inglese Ph.D. Assay Development and Screening Technology Laboratory (ADST) National Center for Advancing Translational Sciences (NCATS), Rockville, MD National Institute of Health (NIH), Bethesda, Maryland Idiopathic inflammatory myopathies, collectively referred to as myositis, are a group of rare autoimmune diseases characterized by skeletal muscle inflammation, weakness, and usually accompanied by systemic pathologies of the skin, lungs, or vasculature. Current immunosuppressive therapies and glucocorticoids are often not curative and are accompanied by harsh side effects, especially in children with juvenile myositis. We initiated a drug repurposing and development program to identify more targeted, less toxic therapeutics to treat myositis. Although its cause is not known, muscle from a subset of patients have an abundance of the inflammatory type 1 interferon (IFN) and a down-stream product major histocompatibility complex class I (MHC class I), which are both thought to contribute to damage and weakness. We conducted quantitative high throughput screening on 6,576 compounds (4,679 unique) through a series of cell-based assays to identify those that inhibit the IFN-stimulated expression of MHC class I in muscle precursor cells (myoblasts). The compound identification and evaluation strategy utilized a primary screen with reporter-tagged MHC class I in genome-engineered myoblasts, ATP content counter screen for viability, HLA-ABC immunofluorescence secondary screen, and HLA-B RT-qPCR tertiary screen. The primary screen utilized CRISPR/Cas9 genome-engineering of immortalized human myoblasts, C25cl48, where a pro-luminescent reporter HiBit was fused to the C-terminus of endogenous MHC class I allele HLA-B*08:01 (HLA-B HiBit myoblasts). HiBit is an 11 amino acid fragment of NanoLuc luminescent reporter (Promega Corporation), and when complexed to the larger LgBit fragment, the reconstituted enzyme produces light in the presence of furimazine substrate (Schwinn et al., 2018). Briefly, HLA-B HiBit myoblasts were plated into 1536-well plates, treated with 4.0 ng/ml human IFN-beta and 650 inhibitory compounds identified from primary screening in a 12-point, 1:3 titration with a high final concentration of 46 uM. Compounds were pinned into duplicate plates, with one for HiBit confirmation and one for ATP content viability assay. After 24 hrs of treatment, cells were assayed by either Nano-Glo HiBiT Lytic Detection System (Promega) or CellTiter Glo (Promega), and luminescence measured by a ViewLux 1430 Ultra HTS (Perkin Elmer). References: Schwinn MK, Machleidt T, Zimmerman K, Eggers CT, Dixon AS, Hurst R, Hall MP, Encell LP, Binkowski BF, Wood K V. 2018. CRISPR-Mediated Tagging of Endogenous Proteins with a Luminescent Peptide. ACS Chem Biol 13:467-474. doi:10.1021/acschembio.7b00549
PROTOCOL TABLE (as described by Inglese et al., 2007) SEQUENCE No. (e.g., 1, 2, 3, etc.); […] (e.g., Cells, Incubation, Reagent, etc.); VALUE; DESCRIPTION 1a; Cells; 5 uL; Use a Multidrop Combi (Thermo Scientific) to seed 300 cells/well into 16 Greiner 1536 well white/solid bottom, high base, TC plates in 5 ul/well of iHSKM growth medium (GM) without dexamethasone into columns 1+2. Add metal lids with gas-exchange holes 1b; Cells; 5 uL; Use a Multidrop Combi (Thermo Scientific) to seed 300 cells/well into 16 Greiner 1536 well white/solid bottom, high base, TC plates in 5 ul/well of iHSKM GM without dexamethasone + 4 ng/ml IFN-b into columns 3 - 48. Add metal lids with gas-exchange holes 2; Incubate; 1 hr; Incubate at 37 C, 5% CO2, 95% RH 3; Compounds; 23 nl; Use Pin Tool (Wako) to transfer DMSO control, 92 uM final digitonin cytotoxic control, ruxolitinib IFN-b inhibitor control [High Concentration = 80 uM final, 16-pt, 1:2 in duplicate], and library compounds in DMSO. […]
A general note: qHTS replaces the single test concentration by a dilution series.
With `COc1cc2nccc(Oc3ccc(NC(=O)Nc4ccc(F)cc4F)c(F)c3)c2cc1OC`, the Potency is 8.83 µM (active).

For the molecule `Cc1cnc(Nc2cccc(CN3CCOCC3)c2)nc1Nc1cccc(S(=O)(=O)NC(C)(C)C)c1`, the Potency was 7.01 µM (active).

`COc1ccc(-c2cc3nccn3c(Nc3ncccc3C(N)=O)n2)cc1OC`: the Potency is 7.87 µM (active).

On to `COc1c(C)cnc(Cn2cnc3c(Cl)nc(N)nc32)c1C`, for which the Potency is 0.222 µM (active).

As to `CC1(C)CC(=O)c2c(C(F)(F)F)nn(-c3ccc(C(N)=O)c(NC4CCC(O)CC4)c3)c2C1` (stereo not given), the Potency was 0.0701 µM (active).

On to `Cc1cccc(Nc2nc(N[C@@H]3CCCC[C@H]3N)ncc2C(N)=O)c1`, for which the Potency is 15.7 µM (active).

Regarding `Nc1ncnc2c1c(-c1cccc(OCc3ccccc3)c1)cn2C1CC(CN2CCC2)C1` (stereo not given), the Potency was 22.2 µM (active).

`CC(C)Oc1cc(Nc2nc(N[C@@H](C)c3ccc(F)cn3)ncc2Cl)[nH]n1`: the Potency was 9.91 µM (active).

Consider `CC1(COc2ccc3c(c2)ncn3-c2ccc3cccc(N4CCC(N)CC4)c3n2)COC1`, for which the Potency was 3.52 µM (active).

Staying with this assay, now noted: iHSKM muscle cells + IFN-b, HiBiT or CellTiter-Glo, 24 h; HiBiT; at 45.9 µM (top of the series).
As to `C[C@@H](NC(=O)c1ncnc(N)c1Cl)c1ncc(C(=O)Nc2cc(C(F)(F)F)c(Cl)cn2)s1`, the activity change, negative = inhibition is -24.2%.

Consider `CNC(=O)c1ccc2c(C(=Nc3cccc(CN(C)C)c3)c3ccccc3)c(O)[nH]c2c1`, for which the activity change, negative = inhibition was -0.844%.

Regarding `OC(c1cc(C(F)(F)F)nc2c(C(F)(F)F)cccc12)C1CCCCN1` (stereo not given), the activity change, negative = inhibition is -11.4%.

`CNC(=O)c1cc(Oc2ccc(NC(=O)Nc3ccc(Cl)c(C(F)(F)F)c3)c(F)c2)ccn1`: the activity change, negative = inhibition is -24.1%.

The same assay, now with this note: iHSKM muscle cells + IFN-b, HiBiT or CellTiter-Glo, 24 h; Viability.
Turning to `COc1cc2nccc(Oc3ccc(NC(=O)Nc4ccc(F)cc4F)c(F)c3)c2cc1OC`, the Potency was 7.87 µM (active).

In the case of `COc1ccc(-c2ccc3ncc4c(c3c2)n(-c2ccc(N3CCNCC3)c(C(F)(F)F)c2)c(=O)n4C)cn1`, the Potency is 4.43 µM (active).

Take `CN(C)CCN(C)C(=O)c1ccc(NC(=O)Nc2ccc(-c3nc(N4CCOCC4)c4ccn(CC(F)(F)F)c4n3)cc2)cc1`: the Potency is 1.11 µM (active).

Take `CC1(COc2ccc3c(c2)ncn3-c2ccc3cccc(N4CCC(N)CC4)c3n2)COC1`: the Potency was 27.9 µM (active).

Still in this assay, the particulars now being: iHSKM muscle cells + IFN-b, HiBiT or CellTiter-Glo, 24 h; Viability; at 45.9 µM (top of the series).
On to `C[C@@H](NC(=O)c1ncnc(N)c1Cl)c1ncc(C(=O)Nc2cc(C(F)(F)F)c(Cl)cn2)s1`, for which the activity change, negative = inhibition is -2.15%.

Consider `Fc1ccc(CNc2ncnc3ccc(F)cc23)cc1`, for which the activity change, negative = inhibition is 2.98%.

Consider `NC1(C(=O)N[C@@H](CCO)c2ccc(Cl)cc2)CCN(c2ncnc3[nH]ccc23)CC1`, for which the activity change, negative = inhibition is -19.1%.

Take `CC(C)(O)CC(=O)NCCn1ccc2ncnc(Nc3ccc(Oc4cccc(C(F)(F)F)c4)c(Cl)c3)c21`: the activity change, negative = inhibition was -19.7%.

With `COc1ccc(-c2cc3nccn3c(Nc3ncccc3C(N)=O)n2)cc1OC`, the activity change, negative = inhibition was -22.4%.

In the case of `O=C1CN2Cc3c(ccc(Cl)c3Cl)N=C2N1`, the activity change, negative = inhibition was -3.92%.

As for `CNC(=O)c1ccc2c(C(=Nc3cccc(CN(C)C)c3)c3ccccc3)c(O)[nH]c2c1`, the activity change, negative = inhibition is -1.9%.

Take `COc1ccc2nc3cc(Cl)ccc3c(Nc3cc(CN4CCCC4)c(O)c(CN4CCCC4)c3)c2n1`: the activity change, negative = inhibition is -8.41%.

With `CC(C)(C)c1nc(-c2cccc(NS(=O)(=O)c3c(F)cccc3F)c2F)c(-c2ccnc(N)n2)s1`, the activity change, negative = inhibition is 12.8%.

With `OC(c1cc(C(F)(F)F)nc2c(C(F)(F)F)cccc12)C1CCCCN1` (stereo not given), the activity change, negative = inhibition was -12.8%.

For the molecule `CCc1cc(-c2n[nH]c(C)c2-c2ccc3c(c2)OCCO3)c(O)cc1O`, the activity change, negative = inhibition was -3.79%.

`CC(C)CNc1ccnc(NCc2csc(-c3ccccc3)n2)n1`: the activity change, negative = inhibition is -28.7%.

`Cc1ccccc1-n1c(Cn2nc(-c3cccc(O)c3)c3c(N)ncnc32)nc2cccc(C)c2c1=O`: the activity change, negative = inhibition is 7.45%.

As to `CNC(=O)c1cc(Oc2ccc(NC(=O)Nc3ccc(Cl)c(C(F)(F)F)c3)c(F)c2)ccn1`, the activity change, negative = inhibition is 2.73%.

In the case of `CC[C@H](CC#N)OC(=O)N[C@@H](C)c1cccc(NC(=O)Nc2ccc(-c3cnco3)c(OC)c2)c1`, the activity change, negative = inhibition was -7.06%.

Turning to `O=C(Nc1cccc(Cl)c1)Nc1ncc(CCNc2ncnc3ccsc23)s1`, the activity change, negative = inhibition was 8.48%.

For the molecule `NS(=O)(=O)c1ccc(Nc2nc(OCC3CCCCC3)c3[nH]cnc3n2)cc1`, the activity change, negative = inhibition is -13.9%.

`CNC(=O)c1cc(COc2nnc(Nc3ccc(Cl)cc3)c3ccoc23)ccn1`: the activity change, negative = inhibition was -24.9%.
